Experimental findings from PubChem BioAssay (NCI) are described below.

The structures appear in SMILES notation. Compounds without any hit were thinned out: in the full panel of roughly 83,000, 20% have a hit.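 Single-concentration screen, 48 h exposure, 96-well plates. Endpoint: percent growth. Below 10 = active.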 Values without a mark were called inactive. Calls of active or inactive are those of the source.

Holding throughout (experiment): NCI-60 one-dose screen, 48 h (100 = growth as untreated, 0 = no growth, -100 = all killed)
Conditions in all cases: 10 µM

Assay [1] deals with DU-145 prostate.
In assay [2] the test system is K-562 leukemia.
The test system of assay [3] is MALME-3M melanoma.
Assay [4] deals with MDA-MB-231 breast.
The subject of assay [5] is RXF 393 renal.
In assay [6] the test system is SF-268 CNS.
In assay [7] the test system is SF-295 CNS.
Assay [8] deals with SF-539 CNS.
The subject of assay [9] is M14 melanoma.
The test system of assay [10] is HCT-15 colon.
The test system of assay [11] is HT29 colon.
The test system of assay [12] is SNB-75 CNS.
For assay [13], the system named is SNB-19 CNS.
Assay [14] has as its system U251 CNS.
In assay [15] the test system is PC-3 prostate.
For assay [16], the system named is SK-MEL-5 melanoma.
Assay [17] relates to UACC-62 melanoma.
Assay [18] has as its system SK-MEL-28 melanoma.
Assay [19] deals with LOX IMVI melanoma.

Turning to `COc1cc(C(=O)N2CCN(c3cc4c(cc3F)c(=O)c(C(=O)NO)cn4C3CC3)CC2)cc(OC)c1OC`, the growth is 104% in [1]; 103% in assay [2]; 105% in assay [3]; 98.8% in assay [4]; 104% in assay [5]; 98% in assay [6]. Moreover, the growth was 103% in assay [7]; 101% in [8]; 103% in [9]; 106% in assay [10]; 105% in [11]; 96.3% in assay [12]. For the same molecule, the growth in assay [13] is 100%; in [14], 98.1%; in assay [15], 93.6%; in assay [16], 101%; in assay [17], 95%; in [18] it was 108%.
In the case of `COc1cc2c3c(n([C@H]4CCOC4)c(=O)c2cc1OC)-c1cc2c(cc1C3=O)OCO2`, the growth in assay [1] was 19.8%; in assay [2], 59.6%; in assay [3], 78%; in assay [4], 91.8%; in [5], 41.7%; in assay [6] it was 31.7%. For the same molecule, the growth in [7] was -5.69% (active); in [8], 1% (active); in [9] it was 23%; in [10], 56.1%; in assay [11] it was 40.9%; in assay [12] it was 31.9%. Further, the growth in assay [13] is 31.2%; in [14], 11.9%; in assay [16], 7.91% (active); in [17] it was 11.3%; in [19] it was 4.78% (active); in [18], 72%.
With `CCn1c(SCc2ccc(C)cc2)nnc1-c1nn(-c2ccc(Cl)cc2Cl)c(-c2ccc(Cl)cc2)c1C`, the growth in assay [1] was 23.4%; in assay [2] it was 8.88% (active); in [3], 7.8% (active); in assay [4], 5.05% (active); in [5], 8.71% (active); in assay [6], 22.8%. Further, the growth in assay [7] is 9.65% (active); in assay [8] it was 19.8%; in assay [9] it was 12.3%; in assay [10], 11.6%; in [11], 2.65% (active); in assay [12], 23.3%. Also, the growth in assay [13] is 22.1%; in assay [14] it was 14.4%; in [16], -92.3% (active); in assay [17], 21.2%; in assay [19] it was 7.19% (active); in assay [18] it was 30.3%.
As for `CCn1c(SCCc2ccccc2)nnc1-c1nn(-c2ccc(Cl)cc2Cl)c(-c2ccc(Cl)cc2)c1C`, the growth is 84.7% in assay [1]; 48.1% in assay [2]; 96% in assay [3]; 81.1% in assay [4]; 66% in assay [5]; 77.4% in assay [6]. Besides, the growth is 65.7% in assay [7]; 85.9% in assay [8]; 72.8% in assay [9]; 45.6% in assay [10]; 67.2% in assay [11]; 90.7% in assay [12]. The growth was 76.7% in [13]; 54.7% in [14]; 39.8% in assay [15]; 74.3% in assay [16]; 68.6% in assay [17]; 63.8% in assay [19]. Also, the growth in assay [18] is 79.2%.
With `Cc1ccc(-n2c(C)nn3c(=O)c4c5c(sc4nc23)CN(C)CC5)cc1`, the growth in [1] was 99.8%; in assay [2], 100%; in assay [3], 93.7%; in [4] it was 96.3%; in assay [5], 105%; in assay [6], 94.1%. The growth in [7] is 98.1%; in [8], 101%; in assay [9], 95.8%; in assay [10] it was 101%; in assay [11], 86.6%; in [12], 93.4%. Further, the growth was 105% in assay [13]; 101% in assay [14]; 106% in assay [16]; 101% in [17]; 95.1% in assay [19]; 106% in assay [18].
With `O=C(CCCCNC(=O)c1nc(-c2ccccc2)n(-c2ccccc2)n1)NO`, the growth was 98.6% in assay [1]; 81.7% in [2]; 23.5% in assay [3]; 86.2% in assay [4]; 84.2% in assay [5]; 90.1% in [6]. Also, the growth in [7] is 93.6%; in assay [8], 65.1%; in [9], 66.8%; in assay [10], 91.3%; in [11], 73.6%; in assay [12], 70.8%. For the same molecule, the growth was 86% in assay [13]; 65.9% in [14]; 62.2% in [16]; 37.5% in assay [17]; 96.9% in assay [19]; 75.2% in assay [18].
As for `COc1cc(-c2csc(NC(=O)Nc3cc(C(F)(F)F)cc(C(F)(F)F)c3)n2)cc(OC)c1OC`, the growth in assay [1] is 20.3%; in assay [2], 17.5%; in assay [3], 6.56% (active); in [4] it was 14.4%; in [5], 47%; in assay [6], 32.7%. Moreover, the growth was -10.4% (active) in assay [7]; 23% in [8]; 21.9% in assay [9]; 11.8% in assay [10]; 7.94% (active) in assay [11]; 34.1% in assay [12]. Further, the growth in assay [13] was 25.3%; in assay [14], 9.2% (active); in assay [15], 4.29% (active); in assay [16], -4.49% (active); in [19] it was 6.63% (active); in assay [18], 17.6%.
For `CN1CCc2c(sc3nc4n(-c5ccc(Cl)cc5)c(=O)[nH]n4c(=O)c23)C1`, the growth was 103% in [1]; 107% in assay [2]; 98.5% in assay [3]; 120% in assay [4]; 118% in assay [5]; 106% in [6]. The growth in assay [7] is 104%; in assay [8] it was 99.8%; in assay [9], 99.3%; in assay [10], 103%; in assay [11], 86.4%; in [12], 95.2%. Also, the growth is 109% in assay [13]; 98.7% in assay [14]; 110% in [16]; 111% in [17]; 92.5% in assay [19]; 111% in assay [18].
Consider `Cc1noc(C)c1CSc1ccccc1C(=O)N1CCN(c2cccc(C(F)(F)F)c2)CC1`, for which the growth is 95.7% in [1]; 52.8% in assay [2]; 84.5% in [3]; 65.7% in assay [4]; 99.8% in assay [5]; 95.3% in assay [6]. In addition, the growth in [7] was 75.2%; in assay [8], 87.4%; in [9] it was 71.6%; in assay [10], 72.4%; in [11], 69.4%; in assay [12], 76.2%. Besides, the growth was 81.5% in assay [13]; 88.2% in assay [14]; 55.3% in [15]; 43.5% in [16]; 52.2% in assay [17]; 91.4% in assay [18].
On to `COCCn1cc(-c2nc(-c3cccnc3)cs2)c2cc(F)ccc21`, for which the growth in assay [1] was 90.4%; in assay [2], 95.2%; in [3], 99.8%; in [4], 92.3%; in [5] it was 99.5%; in assay [6], 90.7%. Moreover, the growth in assay [7] is 95.6%; in [8], 80.9%; in assay [9], 96.2%; in assay [10] it was 76.4%; in assay [11], 72.3%; in [12], 94.4%. Further, the growth was 97.3% in assay [13]; 90.2% in assay [14]; 82.9% in assay [16]; 89.2% in assay [17]; 90.7% in assay [19]; 97.2% in assay [18].
Turning to `Fc1ccc2[nH]cc(-c3nc(-c4ccsc4)cs3)c2c1`, the growth was 108% in assay [1]; 106% in [2]; 93% in assay [3]; 79.5% in assay [4]; 100% in assay [5]; 99.8% in assay [6]. Also, the growth was 89.8% in [7]; 94% in assay [8]; 93.7% in assay [9]; 91.4% in assay [10]; 100% in [11]; 92.2% in assay [12]. Moreover, the growth in assay [13] is 109%; in assay [14], 93.7%; in assay [16], 89.2%; in [17], 88.5%; in [19], 86.7%; in assay [18], 108%.
Consider `COc1cc(Cc2cc(-c3ccccc3)n[nH]c2=O)cc(OC)c1OC`, for which the growth is 84.2% in [1]; 19.3% in assay [2]; 71.8% in assay [3]; 54.7% in assay [4]; 60% in assay [5]; 69.8% in assay [6]. Also, the growth in [7] was 61.3%; in assay [8] it was 61.4%; in [9] it was 18.4%; in assay [10], 34.5%; in assay [11], 18.3%; in assay [12], 55.5%. Further, the growth in [13] was 62.9%; in assay [14] it was 48.7%; in [15], 61.9%; in [16], 50.4%; in assay [17] it was 43.3%; in assay [19] it was 45.5%. Moreover, the growth in assay [18] was 70%.
Regarding `O=C(O)c1ccc(-n2cc(CNc3ccc(Cl)cc3)c(-c3ccccc3)n2)cc1`, the growth in assay [1] was 95.7%; in assay [2], 77.5%; in [3], 79.9%; in [4] it was 88.6%; in assay [5] it was 98.6%; in [6], 100%. Also, the growth in assay [7] is 80.5%; in [8], 82.6%; in assay [9] it was 94.3%; in assay [10], 70.5%; in assay [11], 102%; in [12], 78.4%. Besides, the growth is 94.8% in assay [13]; 93.5% in assay [14]; 97.2% in assay [15]; 87.6% in assay [16]; 67.6% in assay [17]; 74.3% in assay [19]. For the same molecule, the growth in [18] was 92.8%.
For `N#Cc1c(N)nc(-c2cc(F)cc(C(F)(F)F)c2)nc1-c1ccccc1F`, the growth in assay [1] is 61%; in assay [2], 56.7%; in assay [3], 33.2%; in assay [4] it was 21.3%; in assay [5] it was 37.4%; in [6], 55.3%. In addition, the growth is 35.2% in [7]; 52.1% in assay [8]; 63.1% in assay [9]; 67.4% in assay [10]; 39.7% in assay [11]; 13.6% in assay [12]. Besides, the growth in assay [13] is 46.5%; in assay [14] it was 19.5%; in assay [15] it was 81.4%; in assay [16], 93.6%; in [17], 84%; in assay [19], 54%. For the same molecule, in [18], the growth is 75.9%.
For `CCNc1nc(C(F)(F)F)nc2c1sc(=S)n2-c1ccccc1`, the growth is 101% in [1]; 103% in assay [2]; 144% in assay [3]; 85.1% in assay [4]; 100% in [5]; 105% in [6]. Moreover, the growth in assay [7] is 94%; in assay [8], 101%; in assay [9], 108%; in assay [10], 94.7%; in [11], 88.8%; in [12], 99.2%. The growth in [13] is 107%; in [14], 93.3%; in [16], 87.6%; in assay [17], 93.9%; in assay [19], 88.6%; in [18], 112%.
Take `Cc1cc(CSc2ccccc2C(=O)N2CC=C(c3ccccc3)CC2)on1`: the growth is 107% in assay [1]; 89.1% in [2]; 95.8% in [3]; 95.3% in assay [4]; 107% in [5]; 108% in [6]. In addition, the growth was 99.6% in assay [7]; 92.9% in assay [8]; 108% in [9]; 95.2% in assay [10]; 84.2% in assay [11]; 90.3% in assay [12]. Further, the growth is 104% in [13]; 98.7% in assay [14]; 82.9% in [15]; 97.5% in [16]; 90.4% in assay [17]; 92.1% in [19]. Besides, the growth in assay [18] was 98.1%.
